Anthrax LF inh2: blocks Bacillus anthracis lethal factor protease | multiplex microsphere protease cleavage assay, LF | P15917 | inhibition, % at 10 µM | AID 588501 | 360,000 compounds, 0.12% hits
BoNT F protease: BoNT F light chain protease inhibition; 360,000 compounds, 0.22% hits; AID 588497; inhibition, % at 10 µM; Multiplex microsphere protease cleavage assay, flow cytometry; in the data active means inhibition above about 35%, passing the limit was not always enough; inconclusive means no clear call, values can overlap the other calls
BoNT A protease: blocks Botulinum neurotoxin A light chain protease. multiplex microsphere protease substrate cleavage, flow cytometry. 360,000 compounds, 0.17% hits. inhibition, % at 10 µM
MazEF act: increases E. coli MazEF RNase cleavage of RNA. 350,000 compounds, 0.32% hits. activation, % at 20 µM. P0AE70. FAM/BHQ RNA-DNA oligo cleavage fluorescence, 5 h; in the data active means activation above about 50%
Target sequence (P0AE70 whole entry, looked up): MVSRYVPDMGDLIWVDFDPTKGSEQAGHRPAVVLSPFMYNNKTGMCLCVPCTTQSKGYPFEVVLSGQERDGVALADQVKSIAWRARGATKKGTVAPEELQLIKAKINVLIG
DUSP3 inh: blocks human VHR1 dual specificity phosphatase | P51452 | recombinant VHR phosphatase, pNPP absorbance | inhibition, % at 13.3 µM | 290,000 compounds, 0.52% hits; in the data active means inhibition above about 50%
Target sequence (P51452 whole entry, looked up): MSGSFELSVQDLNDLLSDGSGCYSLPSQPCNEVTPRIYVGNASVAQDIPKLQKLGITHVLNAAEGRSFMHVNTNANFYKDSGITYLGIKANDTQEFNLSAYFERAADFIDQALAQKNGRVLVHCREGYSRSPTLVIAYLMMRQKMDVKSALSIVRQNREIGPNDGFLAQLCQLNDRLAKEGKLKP
Autofluor counter: compound fluorescence in toxin protease inhibitor counterscreen. 360,000 compounds, 3.1% hits. AID 624483. compound autofluorescence counterscreen, microsphere flow cytometry; active compounds read high. fluorescence intensity (no concentration beside the values); in the data active means fluorescence intensity above about 16000; inconclusive means no clear call, values can overlap the other calls
Large screens that a line does not name were inactive. Sampled rows, rich in hits. Any-hit rate of the full collection: about 4.1%. Unless noted, no stated cut-off is given here; in the data, active means inhibition above about 30%; inconclusive means no clear call, values can overlap the other calls; inactive means below that.

COCc1cc(=O)c2ccccc2o1	none (no result: DUSP3 inh)
CCOC(=O)C1=C(c2ccccc2)NC(SCC(N)=O)=C(C#N)C1c1cccnc1 (stereo not drawn)	Autofluor counter 19434
Cc1nc(=O)c(-c2ccccc2)c(C)n1-c1ccc(C(=O)O)cc1	Autofluor counter 22979
Cc1ccc(NC(=O)Cc2nnc(SCC(=O)Nc3ccccc3)n2C)cc1	none
CCCn1c(=O)c(C(=O)NCCc2ccc(OC)cc2)c(O)c2ccccc21	BoNT F protease inconclusive
Cn1c(=O)c2[nH]c(CCCCCCCc3nc4ccccc4[nH]3)nc2n(C)c1=O	none (no result: DUSP3 inh)
CCN(Cc1ccccc1)C(=O)Cn1cnc2c1c(=O)n(C)c(=O)n2C	BoNT A protease inconclusive, Autofluor counter 20794
Cc1ccc(SC(C)C(=O)Nc2cccc(N(C)S(C)(=O)=O)c2)cc1 (stereo not drawn)	Autofluor counter 19657
CN(C)C(=O)N1CCCC(C(=O)NCCc2ccccc2)C1 (stereo not drawn)	Autofluor counter 24323
Nc1nc(Nc2cccc(F)c2)nc(NCc2ccco2)c1[N+](=O)[O-]	MazEF act 65.9 (no result: Anthrax LF inh2, BoNT F protease, BoNT A protease, Autofluor counter)
COC(=O)c1ccc2c(=O)[nH]c(CN3c4ccccc4CC3C)nc2c1 (stereo not drawn)	BoNT A protease inconclusive, Autofluor counter 19519
CCCCn1c(O)c(C(CC)=Nc2ccc(OCC)cc2)c(=O)[nH]c1=O	MazEF act 54.9, Autofluor counter 16712
CCn1c(SC/C=C/c2ccccc2)nnc1-c1cnccn1	Autofluor counter 21032
C=CCn1c(N)c(C(=O)NC2CCCCC2)sc1=S	Autofluor counter 23947
COc1ccc(Nc2cc(C)nc3ncnn23)c(OC)c1	none
CCCc1cc(C(N)=O)c(NC(=O)c2ccoc2C)s1	Autofluor counter 23003
Cc1[nH]c(=O)c(C#N)c(C)c1CCC(=O)Nc1cc(S(C)(=O)=O)ccc1Cl	none
O=C(Nc1ccc(Cl)cc1)c1cncs1	none (no result: DUSP3 inh)
COc1cc(C(c2c(C)[nH][nH]c2=O)c2c(C)[nH][nH]c2=O)ccc1OS(=O)(=O)c1ccccc1	Autofluor counter 16308
O=C(Nc1sccc1C(=O)NCc1ccco1)c1cccnc1	BoNT A protease inconclusive, Autofluor counter 16659
O=C(NCCCN1CCCC1=O)NC1CCCCC1	none
COc1ccc(N2COC3c4cccc5cccc(c45)C32)cc1 (stereo not drawn)	Autofluor counter 20787
Cc1ccc(Oc2ccccc2/C=C2\SC(=O)N(C)C2=O)cc1	Autofluor counter 21464
C=C(C)CNC(=S)NNC(=O)c1ccc(Br)cc1	DUSP3 inh 50.8
N#CCC1c2ccccc2CCN1C(=O)Nc1ccc(Cl)cc1 (stereo not drawn)	none
Cc1ccccc1NS(=O)(=O)c1ccc2oc(=O)ccc2c1	none
COc1ccc(NC(=O)c2cc(S(=O)(=O)N3CCc4ccccc43)cn2C)cc1OC	none
Cc1onc(-c2ccccc2Cl)c1C(=O)Nc1ccc(S(=O)(=O)NCC2CCCO2)cc1 (stereo not drawn)	none
COc1ccc(OC)c(N(CC(N)=O)S(=O)(=O)c2ccc(OC)c(OC)c2)c1	Autofluor counter 20080
COc1cc(C2C(C#N)=C(N)N(N(C)C)C3=C2C(=O)CC(C)(C)C3)cc(OC)c1OC (stereo not drawn)	BoNT F protease inconclusive
CCOc1ccc2nc(SCC(=O)NCc3ccco3)sc2c1	Autofluor counter 21294
CCN(CC)c1ccc(C(=O)c2ccccc2C(=O)O)c(O)c1	BoNT A protease inconclusive, Autofluor counter 23518
CC(C)[C@H](NC(=O)c1ccccc1)C(=O)OCC(=O)c1c(N)n(C)c(=O)n(C)c1=O	none (no result: DUSP3 inh)
O=C(CN1CCN(c2ncccn2)CC1)NCc1ccc2c(c1)OCO2	none
O=C(COC(=O)c1ccccc1Br)NCCc1ccc(F)cc1	BoNT F protease 43
CCOc1ncccc1C(=O)OCc1ccc(C(=O)OC)cc1	none
Cc1ccc(/C(N)=N/OC(=O)CCCc2ccccc2)cc1	none
COCOCCn1cc(CN2CCS(=O)(=O)N(Cc3ccc(-c4ccc(F)cc4)cc3)C(CC(C)C)C2=O)nn1 (stereo not drawn)	none (no result: DUSP3 inh)
O=C(NC[C@@H]1CCCO1)c1cccc2c1C(=O)c1ccc(N3CCOCC3)cc1S2(=O)=O	none (no result: DUSP3 inh)
Cc1nc(SCC(=O)c2ccc(Cl)cc2)c([N+](=O)[O-])[nH]1	BoNT A protease inconclusive, Autofluor counter 24383
Cc1ccc(-c2nnc(SCc3nc4ccccc4[nH]3)n2Cc2ccco2)cc1	none
CC(C)=CC(=O)Nc1ccccc1C(N)=O	none
Cc1cccc(CN(C)C[C@@H]2OCc3cnnn3CCCC(=O)N([C@H](C)CO)C[C@H]2C)c1	none (no result: DUSP3 inh)
CCCc1nc(SCC(N)=O)[nH]c(=O)c1CC	Autofluor counter 22995
CC(C)NC(=O)CCNS(=O)(=O)c1ccc(Br)cc1	Autofluor counter 24137
CCOC(=O)c1c(C)c(C(=O)NCc2ccc3c(c2)OCO3)c(C)n1CC	none
Cc1cc(Cl)cc(Br)c1OCCCN1C(=O)NC(C)(C)C1=O	Autofluor counter 20662
Cc1ccc(OCC(=O)Nc2ccc(Cl)cc2C(=O)c2ccccc2)cc1	none
CC(C)(C)OC(=O)N(Cc1ccccc1)Cc1ccccc1OCc1ccc(NC(=O)C2CCC2)cc1	none (no result: DUSP3 inh)
CCNC(=O)C1(C)CCCN(Cc2ccc(-n3ccnc3)cc2)C1 (stereo not drawn)	none (no result: MazEF act, DUSP3 inh)
COc1ccc(CCNC(=O)c2cc(=O)c3cc(C)ccc3o2)cc1OC	none
CCCCC(=O)N(C)c1c(C)nc2ccc(C(=O)N(C)Cc3ccco3)cn12	none (no result: MazEF act, DUSP3 inh)
O=S(=O)(NCc1cccs1)c1cccc2cccnc12	Autofluor counter 17165
CCN(Cc1ccc(OC)c(COC)c1)CC1CCCN(CCc2cccc(OC)c2)C1 (stereo not drawn)	DUSP3 inh 53.6 (no result: Anthrax LF inh2, BoNT F protease, BoNT A protease, Autofluor counter)
CN(C)c1ccc(/C=C(/NC(=O)c2ccccc2)C(=O)NCCCn2ccnc2)cc1	MazEF act 74
CC(C)n1nc(C(=O)Nc2nc3ccc(S(C)(=O)=O)cc3s2)c2ccccc2c1=O	none
CCOc1cc(NC(=S)NCC2CCCO2)c(OCC)cc1NC(=O)c1ccccc1 (stereo not drawn)	Autofluor counter 24364
C/C(CC(=O)NCc1ccco1)=N\NC(=O)Cc1ccc(-c2ccccc2)cc1	MazEF act 79
CC(C)n1nc(C(=O)Nc2nnc(SCc3c(Cl)cccc3Cl)s2)c2ccccc2c1=O	Autofluor counter 19535
CCOc1ccc(CCN2C(=S)N([C@@H](CC(C)C)CN3CCCC3CN3C(=S)NC[C@@H]3Cc3ccc(O)cc3)C[C@@H]2CC(C)C)cc1 (stereo partly drawn)	none (no result: DUSP3 inh)
O=C1c2ccccc2C(=O)N1Cc1nc(-c2ccccc2)no1	Autofluor counter 21600

Screening data (PubChem BioAssay)
